{"source": "PubChem BioAssay (NCATS)", "note": "Results filed as inconclusive are left out. Unmarked numbers belong to inactive results. Activity calls are given as the source filed them. Calls follow the shape of the dose curve; as a rule, active = well fitted cell-killing curve with a large enough effect; inconclusive = small, poorly fitted or top-dose-only effect; inactive = flat fitted curve, though single readings scatter. Potency is read from the fitted curve at half-maximal effect."}
{"experiment": "Cell Viability - LYMP2-024 (AID 988); also: nearly all actives have a fitted effect of over 60% in size;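 as to activity change, negative = cytotoxicity: plate controls were DMSO only for no effect and 92 µM tetraoctylammonium bromide for full effect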", "details": "LYMP2-024 lymphoblastoid cell viability; series mostly up to 92.2 µM; activity change, negative = cytotoxicity: at the top concentration", "excerpt": "NIH Chemical Genomics Center [NCGC]\nNIH Molecular Libraries Screening Centers Network [MLSCN]\nNational Institutes of Environmental Health Sciences [NIEHS]\nNational Toxicology Program [NTP]\nWe have developed a 1536-well cell-based assay for quantitative high throughput screening (qHTS) against a number of cell lines to determine in vitro cytotoxicity of small molecules. This particular assay uses a human lymphoblastoid cell line (LYMP2-024) purchased from Coriell Institute for Medical Research.\nNCGC Assay Protocol Summary:\nThe CellTiter-Glo luminescent cell viability assay (Promega) is a homogeneous method to measure the number of viable cells in culture. The end point readout of this assay is based on quantitation of intracellular ATP, an indicator of metabolic activity, using the luciferase reaction. Luciferase catalyzes the oxidation of beetle Luciferin to oxyluciferin and light in the presence of ATP. The luminescent signal is proportional to amount of ATP present.\nUsing the CellTiter-Glo luminescent cell viability assay, the amount of cellular ATP was measured in the lymphoblastoid cell line with complete culture medium following compound treatment for 24 hours. The assay was performed in opaque white Kalypsys 1536-well plates. In the screen, tetraoctylammonium bromide was used as positive control. Library compounds were measured for their ability to cause acute toxicity in the cell line, as reflected by a decrease in intracellular ATP levels, in a concentration-dependent manner. […] AC50 values were determined from concentration-response data modeled with the standard Hill equation.\nqHTS protocol for CellTiter Glo lymphoblastoid cellular assay\n[Step] [Parameter] [Value] [Description]\n1. Reagent; 5 uL; 2500 lymphoblastoid cells/well\n2. Time; 5 hr; 37 C incubation\n4. Controls; 23 nL; Tetraoctylammonium bromide 6.4pM to 92 uM\n5. Time; 24 hr; 37 C incubation\n6. Reagent; 5 uL; CellTiter Glo reagent\n7. Time; 30 min; Room Temperature\n8. Detection; Luminescence; Viewlux plate reader\nKeywords: cell viability, cytotoxicity, lymphoblastoid cell line, luminescence, NTPHTS, NTPHTS_NCGC, NIEHS, DSSTox, MLSMR, MLSCN, NIH Roadmap, qHTS, NCGC", "units": {"activity change, negative = cytotoxicity": "%"}}
{"smiles": "Nc1ncnc2c1ncn2[C@H]1CC[C@@H](CO)O1", "activity change, negative = cytotoxicity": -6.51}
{"smiles": "Oc1ccc(/C=C/c2cc(O)cc(O)c2)cc1", "activity change, negative = cytotoxicity": -15.1}
{"smiles": "Cc1ccc(S(=O)(=O)O)cc1C", "activity change, negative = cytotoxicity": -9.8}
{"smiles": "Nc1nccs1", "activity change, negative = cytotoxicity": -4.19}
{"smiles": "CC1=CCC2CC1C2(C)C", "note": "(stereo not given)", "activity change, negative = cytotoxicity": -8.92}
{"smiles": "NCCN", "activity change, negative = cytotoxicity": -6.01}
{"smiles": "Cc1ncc[nH]1", "activity change, negative = cytotoxicity": -1.55}
{"smiles": "OCl", "activity change, negative = cytotoxicity": 3.97}
{"smiles": "OB(O)O", "activity change, negative = cytotoxicity": -7.37}
{"smiles": "C/C=C/C=C/C(=O)O", "activity change, negative = cytotoxicity": -4.1}
{"smiles": "C[C@H](CCC(=O)O)[C@H]1CC[C@H]2[C@@H]3[C@H](O)C[C@@H]4C[C@H](O)CC[C@]4(C)[C@H]3C[C@H](O)[C@]12C", "activity change, negative = cytotoxicity": -3.02}
{"smiles": "O=c1n(CC2CO2)c(=O)n(CC2CO2)c(=O)n1CC1CO1", "note": "(stereo not given)", "Potency": "39.8 µM (active)"}
{"smiles": "CC1=CC(=O)NS(=O)(=O)O1", "activity change, negative = cytotoxicity": 4.89}
{"smiles": "CCOC(C)OCC", "activity change, negative = cytotoxicity": 1.77}
{"smiles": "O=P(O)(O)O", "activity change, negative = cytotoxicity": -8.37}
{"smiles": "CO/N=C(/C(=O)N[C@@H]1C(=O)N2C(C(=O)O)=C(COC(N)=O)CS[C@H]12)c1ccco1", "activity change, negative = cytotoxicity": -0.636}
{"smiles": "CCCCC", "activity change, negative = cytotoxicity": -0.23}
{"smiles": "CC[C@H]1OC(=O)[C@H](C)[C@@H](O[C@H]2C[C@@](C)(OC)[C@@H](O)[C@H](C)O2)[C@H](C)[C@@H](O[C@@H]2O[C@H](C)C[C@H](N(C)C)[C@H]2O)[C@](C)(O)C[C@@H](C)CN(C)[C@H](C)[C@@H](O)[C@]1(C)O", "activity change, negative = cytotoxicity": -5.74}
{"smiles": "c1ccc2ccccc2c1", "activity change, negative = cytotoxicity": -13}
{"smiles": "ClC(Cl)Cl", "activity change, negative = cytotoxicity": 5.82}
{"smiles": "C[C@H](CCC(=O)O)[C@H]1CC[C@H]2[C@@H]3CC[C@@H]4C[C@H](O)CC[C@]4(C)[C@H]3C[C@H](O)[C@]12C", "activity change, negative = cytotoxicity": -5.56}
{"smiles": "OCc1ccccc1", "activity change, negative = cytotoxicity": 3.77}
{"smiles": "CC(C)(C)CC(C)(C)c1ccc(OCCO)cc1", "activity change, negative = cytotoxicity": -25.5}
{"smiles": "CCCCO", "Potency": "inactive"}
{"smiles": "Nc1ccc(N=Nc2ccccc2)c(N)n1", "activity change, negative = cytotoxicity": -17.7}
{"smiles": "C[C@H]1O[C@@H](O[C@H]2[C@@H](O)C[C@H](O[C@H]3[C@@H](O)C[C@H](O[C@H]4CC[C@@]5(C)[C@H](CC[C@@H]6[C@@H]5C[C@@H](O)[C@]5(C)[C@@H](C7=CC(=O)OC7)CC[C@]65O)C4)O[C@@H]3C)O[C@@H]2C)C[C@H](O)[C@@H]1O", "Potency": "0.158 µM (active)"}
{"smiles": "C=C1C(CCl)(CCl)C2(Cl)C(Cl)C(Cl)C1(Cl)C2(Cl)Cl", "note": "(stereo not given)", "Potency": "39.8 µM (active)"}
{"smiles": "[O-][N+](=Nc1ccccc1)c1ccccc1", "activity change, negative = cytotoxicity": -8.56}
{"smiles": "OCC(O)CO", "Potency": "inactive"}
{"smiles": "CO", "activity change, negative = cytotoxicity": -1.42}
{"smiles": "CC/C=C\\C/C=C\\C/C=C\\CCCCCCCC(=O)O", "Potency": "39.8 µM (active)"}
{"smiles": "CC(C)O", "activity change, negative = cytotoxicity": -1.24}
{"smiles": "NC(N)=O", "activity change, negative = cytotoxicity": 4.5}
{"smiles": "OC[C@H]1O[C@@H]2O[C@H]3[C@H](O)[C@@H](O)[C@@H](O[C@H]4[C@H](O)[C@@H](O)[C@@H](O[C@H]5[C@H](O)[C@@H](O)[C@@H](O[C@H]6[C@H](O)[C@@H](O)[C@@H](O[C@H]7[C@H](O)[C@@H](O)[C@@H](O[C@H]1[C@H](O)[C@H]2O)O[C@@H]7CO)O[C@@H]6CO)O[C@@H]5CO)O[C@@H]4CO)O[C@@H]3CO", "activity change, negative = cytotoxicity": -1.99}
{"smiles": "COC(=O)c1ccccc1O", "activity change, negative = cytotoxicity": -2.7}
